Source: PubChem BioAssay AID1159580 (chemical genetic matrix, 2015)
Several values for one entry are separate records, joined by “and”; a condition that tells them apart may be missing. Equal entries are not always repeated. The campaign covered roughly 5,500 compounds. About 2,000 (36%) were called active. Not shown: some 18% with an inconclusive outcome. Rule as the data show it: active = normalized growth mostly below about 0.91 (no sharp cut-off); inconclusive = no clear call, values can overlap the other calls; inactive = mostly above about 0.92. The list shows a part of the results.

Assay: chemical genetic growth profiling, strain panel (AID 1159580);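 also: tested at 20 µM; growth read once vehicle control cultures reached saturation at 30 °C; 1 = growth at the plate median or of vehicle wells; lower values mean less growth of the strain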
Conditions: S. cerevisiae deletion strains, growth OD

Measured: normalized growth

CN(N=O)C(=O)N[C@@H]1[C@@H](O)[C@H](O)[C@@H](CO)O[C@@H]1O
inactive: locus YAL021C, strain ccr4, hits give low values 1 | locus YAL026C, strain drs2, hits give low values 0.991 | locus YAL030W, strain snc1, hits give low values 0.988 | locus YBL061C, strain skt5, hits give low values 1.01 | locus YBR009C, strain hhf1, hits give low values 0.979 | locus YBR021W, strain FUR4, hits give low values 1 | locus YBR023C, strain chs3, hits give low values 0.999 | locus YBR171W, strain sec66, hits give low values 1.01 | locus YBR229C, strain ROT2, hits give low values 1 | locus YBR231C, strain swc5, hits give low values 0.997 | locus YBR279W, strain paf1, hits give low values 1.02 | locus YCL011C, strain gbp2, hits give low values 1 | locus YCL016C, strain dcc1, hits give low values 1.03 | locus YCL029C, strain bik1, hits give low values 0.99 | locus YCL061C, strain MRC1, hits give low values 1.02 | locus YCL069W, strain vba3, hits give low values 0.974 | locus YCR088W, strain abp1, hits give low values 0.973 | locus YDL005C, strain med2, hits give low values 0.98 | locus YDL035C, strain GPR1, hits give low values 1.03 | locus YDL040C, strain nat1, hits give low values 0.999 | locus YDL074C, strain BRE1, hits give low values 1.02 | locus YDL101C, strain DUN1, hits give low values 1.01 | locus YDL134C, strain PPH21, hits give low values 1.02 | locus YDL185W, strain tfp1, hits give low values 1.02 | locus YDL192W, strain arf1, hits give low values 1.01 | locus YDR001C, strain nth1, hits give low values 0.978 | locus YDR069C, strain doa4, hits give low values 0.986 | locus YDR101C, strain arx1, hits give low values 0.979 | locus YDR137W, strain rgp1, hits give low values 0.938 | locus YDR150W, strain NUM1, hits give low values 1.01 | locus YDR159W, strain sac3, hits give low values 0.945 | locus YDR162C, strain NBP2, hits give low values 1.04 | locus YDR195W, strain ref2 0.988 | locus YDR297W, strain sur2, hits give low values 0.998 | locus YDR318W, strain mcm21, hits give low values 1.01 | locus YDR334W, strain swr1, hits give low values 0.95 | locus YDR335W, strain msn5, hits give low values 0.981 | locus YDR388W, hits give low values 1.01 | locus YDR392W, strain spt3, hits give low values 0.956 | locus YDR502C, strain sam2, hits give low values 0.998 | locus YEL003W, strain gim4, hits give low values 0.995 | locus YEL037C, strain rad23, hits give low values 0.986 | locus YEL061C, strain CIN8 (second series), hits give low values 0.971 | locus YEL061C, strain CIN8, hits give low values 1.01 | locus YER015W, strain faa2, hits give low values 1 | locus YER016W, strain bim1, hits give low values 0.983 | locus YER110C, hits give low values 1.01 | locus YER111C, strain swi4, hits give low values 0.998 | locus YER155C, strain BEM2 (second series), hits give low values 0.983 | locus YER155C, strain BEM2, hits give low values 1 | locus YER167W, strain BCK2, hits give low values 1.02 | locus YFR010W, strain ubp6, hits give low values 0.954 | locus YGL078C, strain dbp3, hits give low values 1 | locus YGL086W, strain mad1, hits give low values 0.989 | locus YGL167C, strain pmr1, hits give low values 0.993 | locus YGL173C, strain kem1, hits give low values 1.01 | locus YGL227W, strain vid30, hits give low values 1.01 | locus YGL240W, strain doc1, hits give low values 0.985 | locus YGL248W, strain PDE1, hits give low values 0.996 | locus YGL253W, strain hxk2, hits give low values 0.982 | locus YGR078C, strain PAC10, hits give low values 0.999 | locus YGR135W, strain pre9, hits give low values 1.04 | locus YGR229C, strain SMI1, hits give low values 1.01 | locus YGR252W, strain gcn5, hits give low values 1.02 | locus YHR013C, strain ard1, hits give low values 0.999 | locus YHR027C, strain rpn1, hits give low values 0.99 | locus YHR030C, strain SLT2, hits give low values 1 and 1.02 | locus YHR079C, strain IRE1 (second series), hits give low values 1 | locus YHR079C, strain IRE1, hits give low values 1.07 | locus YHR094C, strain hxt1, hits give low values 1 | locus YHR129C, strain ARP1, hits give low values 0.998 | locus YHR142W, strain chs7, hits give low values 0.962 | locus YHR200W, strain rpn10, hits give low values 1.01 | locus YIL066C, strain RNR3, hits give low values 1.01 | locus YIL073C, strain SPO22, hits give low values 1.14 | locus YIL125W, strain kgd1, hits give low values 1 | locus YIR030C, strain dcg1, hits give low values 1 | locus YJL092W, strain hpr5, hits give low values 0.979 | locus YJL095W, strain BCK1 (second series), hits give low values 1 | locus YJL095W, strain BCK1, hits give low values 1.02 and 1 | locus YJL115W, strain asf1, hits give low values 0.981 | locus YJL129C, strain trk1, hits give low values 0.984 | locus YJL134W, strain LCB3, hits give low values 1 | locus YJL154C, strain vps35, hits give low values 0.998 | locus YJL164C, strain tpk1, hits give low values 0.993 | locus YJL166W, strain qcr8, hits give low values 1 | locus YJL168C, strain set2, hits give low values 1.01
